Laboratory results as given in the supplement of paper PMC6555819.

Each sequence was assayed on VDR:RXRa (NR concentration 270 nM, RXRa partner concentration 90 nM) (assay: PBM binding z-score (relative to random genomic background probes); higher = stronger binding; sequences stand for … in GC…GCGATTGACAGCGTAGAATGAAGG).
Experimental: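 Protein-binding microarray (Agilent 4x180K custom design, double-stranded 60-nt probes: 5' GC cap, 34-nt variable region, 24-nt constant primer region; full probe sequence given). Purified or IVT nuclear receptor:RXRα heterodimers (3:1 NR:RXRα, mostly 270:90 nM) or homodimers were incubated for 1 h in PBS with 2% milk and no ligand, then detected with Alexa488 antibodies. Fluorescence from o1-orientation probes (~5 replicates averaged) was converted to z-scores against 500 random hg19 background probes. Variable regions are seed direct-repeat (DR0–DR5) sites, all their single-nucleotide variants and half-site ablations.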

Row | Sequence | PBM binding z-score
1 | GCAGAAAGGTGAAACGCAGGTAACTCAGGGTGGC | 0.145
2 | TCTCGGAAGACACGAAGGTCAGAGCTTTCCAGAG | 1.08
3 | CGTCATAGTTCAACTAAGGTAACGTAAAGCACGC | 2.59
4 | TCAAGTTGGTCAAAGGTCACACACTCGAAATGCG | 5.58
5 | AGCCAAAGTTCATCTAGGTAACGTAAGATATGCT | 4.48
6 | CTACCAAGGTGAACAAGGTCGTTGTTTACTATTC | 6.2
7 | ACTATTAGTTGCGACGAGGGCAACCGATAGGTTG | 0.0281
8 | TCTGCTAAGTCAGTTGGTCAGCTAACGAGCTGCC | -0.514
9 | CGTCTAAGTTCAACTAAGGTAACGTAAAGCACGC | 4.12
10 | CCTCGGAGGACAGAAGGTCAGAGTTGTCCGCTTT | 1.12
11 | CCGAGTAGGTTAAGGGGCATTCAGGCAACGGTGA | 0.877
12 | ATCTCTAGGTAACAAGATCAGTGAAAGAGAGGAC | 0.388
13 | CCAGCTAGGTCAATGGTCAGCTAAAGCAGCTCGC | 1
14 | CCTTACGCGTCACTCCAGGTTATAGCATCGGAGT | 0.361
15 | GGAACGCGGGCATTCGAGTTGATAGCATGGCGAT | -0.234
16 | CCTGATAGGTCATGGTCAGCTAATCTACAGTATG | 2.95
17 | AGTCAAGGTTCAGGACGAGGTAACGTAAAGCACG | 2.03
18 | TCTTGTAGATCAATATAGGTTAAGAAAGTGCGCT | 1.24
19 | TCATATAGGTAAAGGTGAAATTCGAACGATATGA | 1.03
20 | CCGACTGGGGCAGAAAGGTTCCCATACCATCCGG | -0.573

Row | Sequence | PBM binding z-score
21 | TCATATAGGTAAGAGGTGAAAGTCGGTGTGGTAA | 1.33
22 | TCATATAGGTACAAGGTGAAAGTCGGTGTGGTAA | 1.22
23 | CCTTCTAGGTCATGGTCAGCTAATCTACAGTATG | 2.07
24 | CGTCCATGGTCAGAGAGGTCAGTGAATGCCGAGT | 4.63
25 | ATATGTAGGTTATCGGGTCATCCAGTTTGCGCAT | 5.43
26 | AGAATGAGGTTATACTTAGATCAGGGAAGAAAGT | 1.41
27 | CAAACTAGGTCACAGAGGTCAAAGGCCGTGCGTA | 8.04
28 | AGAACGAGGTTATACGTAGATCAGGGAAGAAAGT | 1.08
29 | TTACCACGGTGAAGGTCGTTGATCCCTCTGTAGA | 0.957
30 | CTCGAAACGTCGGTTGAGGTGAGTATACGGATAA | -0.213
31 | TTACCAAGGTGAGCTGAGGTCGTTCATCCAACTC | 4.32
32 | ATCTCTAGGTAAACGTTCAGTGAATCCCGAGGAT | -0.107
33 | ACTCGGAGGACATAGGTCAGAGCTACGCCAGTGA | 1.03
34 | GCAGACAGGTGAAGCGCAGGTAACTCAGGGTGGC | -0.67
35 | CCAACTGGGCCAAAGGTCATTGATTCCAATGCTC | 4.72
36 | CGAACTAGGTCAGAACAGGGCAGTGAAGGATGAT | 0.903
37 | TCTGCTAGGTCTACGATGGTCAGCTAATCTGCTA | -0.625
38 | AGAACGAGGGCAATGAGTTGATCGCACGGGTGGC | 5.13
39 | CCTGCTTGGTCAATGGTCAGCTAAAGCAGCTCGC | -0.576
40 | GCATATAGGTAATACAAGGTGAAAGTCCGATTGT | 0.299
